Bioassay records: PubChem BioAssay, National Center for Advancing Translational Sciences (NCATS)
The list is not random: actives were taken first. Their share in the collection is about 2.4%.
Rango dissoc inh: prevents RanGTP from dissociating the Rango-importin beta complex; Biochemical FRET Rango-importin beta, RanGTP-induced dissociation; Potency, µM (highest dose often 46.1 µM), for inactives: top-dose activity change, negative = inhibition; hit rate 0.071% among 340,000; calls by dose curve; note: % of control where 0% means no effect; nearly all actives have a fitted effect of over 45% in size
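Quantitative HTS using a FRET biosensor: 0.1 uM Rango, 0.25 uM importin beta, 0.6 uM Ran, 2 mM GTP, 0.2 uM RCC1 final, PBS with DTT, Tween-20 and BSA. Post-read taken 45 min after Ran addition.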
Tb PFK inh: T. brucei PFK enzyme inhibition; O15648; T. brucei PFK, ADP-Glo luminescence; Potency, µM (highest dose often 57.5 µM), inactives show at the top dose activity, negative = inhibition, hits mostly inhibitors; hit rate 0.17% among 330,000; AID 485367;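 note: 0% = uninhibited 1x PFK enzyme wells and -100% = no-enzyme wells; nearly all actives have a fitted effect of over 60% in size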
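PFK 1.25 nM, F6P 0.5 mM, ATP 0.1 mM, 0.1 M TEA pH 8.0, 5 mM MgCl2, 0.01% Tween20, 0.1% BSA; 45 min RT. ADP-Glo readout. qHTS titration up to 57 uM; curves fitted, compounds curve-classed.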
ELG1 DNA repair: blocks ELG1-dependent DNA repair in HEK293T cells | HEK293T ELG1-luciferase reporter, luminescence, 16 h; DNA damage induced by 5-fluorouridine | Potency, µM (highest dose often 46.1 µM), for the others: at the highest dose activity change, negative = inhibition, actives largely listed as inhibitors | hit rate 2.3% among 330,000; note: % is set by controls: 0 for no effect and ±100 for the full control effect; nearly all actives have a fitted effect of over 55% in size
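Luminescence from the luciferase reporter, measured 30 min after ONE-Glo reagent at room temperature, was the read-out. Beforehand, 2,000 cells per well were exposed for 16 hr at 37 °C to 5-fluorouridine together with compound or vehicle.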
PKM2 activator: activators of human pyruvate kinase M2; P14618; purified PKM2, Kinase-Glo ATP luminescence, activation; response scale: 0% is enzyme alone, no compound; Potency, µM (highest dose often 57.5 µM), for inactives: at the highest dose activation, hits mostly activators; hit rate 0.34% among 260,000; note: % is set by controls: 0 for no effect and ±100 for the full control effect; nearly all actives have a fitted effect of over 55% in size
Target sequence (P14618 whole entry, looked up): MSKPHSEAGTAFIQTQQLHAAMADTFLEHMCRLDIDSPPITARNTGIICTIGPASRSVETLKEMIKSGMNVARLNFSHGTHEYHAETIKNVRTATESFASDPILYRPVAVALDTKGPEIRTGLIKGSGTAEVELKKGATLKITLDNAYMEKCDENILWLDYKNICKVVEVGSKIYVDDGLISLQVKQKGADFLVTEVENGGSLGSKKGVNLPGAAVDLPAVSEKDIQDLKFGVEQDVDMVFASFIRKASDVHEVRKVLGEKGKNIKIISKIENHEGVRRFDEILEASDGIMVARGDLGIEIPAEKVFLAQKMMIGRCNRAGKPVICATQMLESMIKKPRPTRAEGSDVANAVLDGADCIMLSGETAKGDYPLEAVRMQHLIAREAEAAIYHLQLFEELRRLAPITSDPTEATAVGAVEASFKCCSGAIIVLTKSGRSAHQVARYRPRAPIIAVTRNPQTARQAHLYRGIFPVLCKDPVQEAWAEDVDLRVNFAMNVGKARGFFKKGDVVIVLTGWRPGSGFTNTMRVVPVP
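Purified hPK-M2 (>95% pure) converted ADP (0.1 mM final) to ATP with 0.5 mM PEP in 50 mM imidazole pH7.2, KCl, MgCl2, Tween 20, BSA; 1 h at room temperature. ATP detected by Kinase-Glo luminescence.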
Rango complex inh: prevents formation of the Rango-importin beta complex | Q14974 | Rango CFP/YFP FRET sensor + importin beta, 45 min | Potency, µM (series often up to 92.2 µM), inactives show at the highest dose inhibition of complex formation | hit rate 0.031% among 340,000; calls by dose curve;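 note: 0% = DMSO wells and 100% = buffer wells lacking importin beta; nearly all actives have a fitted effect of over 15% in size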
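FRET biosensor Rango (snurportin 1 IBB between N-terminal EYFP and C-terminal Cerulean), 50 nM in PBS/1 mM DTT/0.02% Tween-20/0.1% BSA, preincubated 5 min RT with compound; 0.125 microM importin beta added, 45 min RT, CFP/YFP FRET ratio read.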
Tb PGK inh: inhibitors of T. brucei phosphoglycerate kinase. P07378. PGK/GAPDH coupled, Kinase-Glo luminescence, 60 min. Potency, µM (titrated, usually from 57.5 µM), inactives show at the highest dose activity change, negative = inhibition, usual class: inhibitors. hit rate 0.043% among 380,000. AID 602233; note: % is set by controls: 0 for no effect and ±100 for the full control effect; nearly all actives have a fitted effect of over 60% in size
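Recombinant glycosomal PGK reaction used 1,3-bisphosphoglycerate generated in-well by GAPDH (100nM final) in 100mM TEA pH 7.6, 5mM MgCl2, 0.01% Tween-20. After 60 minutes at room temperature, ATP was read by Kinase-Glo Plus luminescence end-point.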
* = called active by the depositor; [ ] = another dose, or the depositor's remark. Unless noted, calls come from the whole dose curve; as a rule, active = well fitted curve in the direction sought with a large enough effect; inconclusive = small, poorly fitted or top-dose-only effect, or another doubt; inactive = no such curve, though single readings can be large; an effect the other way counts as inactive or inconclusive. Potency is the fitted concentration of half-maximal effect.

For C=CCN(c1ccccc1)S(=O)(=O)c1cccc(C(=O)NC2CCN(Cc3ccccc3)CC2)c1 the results were Rango dissoc inh -8%, Tb PFK inh 25%, ELG1 DNA repair -29%, Rango complex inh 4% and Tb PGK inh 9%.
Screening O=C(c1ccc(CS(=O)Cc2cccc(Cl)c2)o1)N1CCN(c2ccc(F)cc2)CC1 (stereo not drawn) returned Tb PGK inh -4%.
Screening CSCCC(NC(=O)c1ccccc1Br)C(=O)NNC(=O)C1COc2ccccc2O1 (stereo not drawn) returned Rango dissoc inh -21%, Rango complex inh -1% and Tb PGK inh -9%.
For CCOC(=O)c1ccccc1NC(=O)Cc1ccc(S(=O)(=O)N2CCCC2)s1 the results were Rango dissoc inh 1%, Tb PFK inh -3%, ELG1 DNA repair 26µM*, Rango complex inh 3% and Tb PGK inh 0%.
COc1ccc(/C=C/c2c(-c3ccc(OC)cc3)oc(=O)c3cc(OC)c(OC)cc23)cc1 was read as Rango dissoc inh 2%, Tb PFK inh 1%, ELG1 DNA repair 5.8µM*, Rango complex inh inconclusive and Tb PGK inh -3%.
Screening COC(=O)C(C)NC(=O)C1CCCN1C(=O)CNC(=O)OCc1ccccc1 (stereo not drawn) returned Rango dissoc inh -7%, Tb PFK inh 0%, ELG1 DNA repair 13%, Rango complex inh 4% and Tb PGK inh -9%.
O=C(CSc1nnc(-c2ccco2)n1Cc1ccccc1)NCc1ccccc1 was read as Rango dissoc inh -13%, Tb PFK inh -4%, ELG1 DNA repair 21µM*, PKM2 activator 0%, Rango complex inh 0% and Tb PGK inh -7%.
For CCn1cnc2c1c(=O)n(CC(=O)Nc1ccc(C(N)=O)cc1)c(=O)n2Cc1ccccc1 the results were Rango dissoc inh 6%, Tb PFK inh 2%, ELG1 DNA repair 6.5µM*, PKM2 activator -3%, Rango complex inh -2% and Tb PGK inh -9%.
For CCN(Cc1ccc2c(c1)OCO2)C(=O)CSc1nc(C)nc2sc(C)c(C)c12 the results were Rango dissoc inh 1%, Tb PFK inh 3%, ELG1 DNA repair 18µM*, Rango complex inh 1% and Tb PGK inh -7%.
Screening O=C(CN1C(=O)c2ccccc2C1=O)Nc1ccc(-c2nc3ccccc3o2)cc1 returned Rango dissoc inh 5%, Tb PFK inh -6%, ELG1 DNA repair inconclusive, PKM2 activator -1%, Rango complex inh 5% and Tb PGK inh inactive.
Screening Cn1c(=O)c2c(nc(Oc3cccc(Br)c3)n2C)n(C)c1=O returned Rango dissoc inh 4%, Tb PFK inh 1%, ELG1 DNA repair inconclusive, PKM2 activator -24%[11.5 µM], Rango complex inh 0% and Tb PGK inh -1%.
For N#Cc1c(-c2ccccc2)nc(-c2ccccc2)nc1N1CCOCC1 the results were Rango dissoc inh -7%, Tb PFK inh 1%, ELG1 DNA repair 15µM*, PKM2 activator -15%, Rango complex inh -6% and Tb PGK inh inactive.
For CCCCN(C)S(=O)(=O)c1ccc(C(=O)Nc2nnc(C3=COCCO3)o2)cc1 the results were Rango dissoc inh 1%, Tb PFK inh 3%, ELG1 DNA repair 15µM*, PKM2 activator 5%, Rango complex inh 0% and Tb PGK inh -7%.
`Cc1oc(C(=O)O)cc1COc1ccc2c3c(c(=O)oc2c1C)CCC3` gave Rango dissoc inh 5%, Tb PFK inh -22%, ELG1 DNA repair inconclusive, PKM2 activator -9%, Rango complex inh 0% and Tb PGK inh -7%.
For CCNC(=O)C(=O)Nc1ccc2c(c1)N(S(=O)(=O)c1cccs1)CCC2 the results were Rango dissoc inh 4%, Tb PFK inh 11%, ELG1 DNA repair -22%, Rango complex inh 0% and Tb PGK inh -7%.
